Data as given in PubChem BioAssay AID1508600 (Functional Genomics Laboratory (NCATS/FGL), 2020).
Among all 53,000 sequences or so, about 3,700 (7%) were called active.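 How the source made its calls: active means gene knockdowns whose robust z-score for IL-1 alpha signal is at least 2 or at most -2, so actives lie on both sides; inactive means the rest.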 Many of the other results were omitted from the sample, so actives are more common in it than they were.

experiment: Components of the Cytosolic LPS Sensing Pathway: Gene Identification via Genome-wide siRNA Screen; settings: RAW264.7 macrophages, IL-1a HTRF, actives lie on both sides, screened at 100 nM (by protocol), cells primed 5 h with Pam3CSK4 first;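 further: robust z of the log signal after scaling to non-targeting control siRNA wells of the plate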
Summary of the method: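 Knockdown: 100 nM siRNA, 48h, RAW264.7. Stimulation: Pam3CSK4 5 h, then LipidA via TransIT-TKO 24 h. Output: supernatant IL-1a HTRF, negative-control-normalized, log robust z-score; viability by CellTiter-Glo.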

Sequence	z-score
GGUCUACAGCUACCUGAAUTT against Npc2	0.105 (inactive)
GGGCAUGUGGAUGACUGAUTT against Gnptg	2.04 (active)
GGCUUUCAAGACACUUCUUTT against Ccl6	-1.6 (inactive)
GCUAUAGCGCGGAAAUGGATT against Dclk3	-0.531 (inactive)
GGGAUAAGUACUCUGCUAATT against Sorcs3	-0.146 (inactive)
GGCUAUGGGAAUCAUGAAUTT against H2bc18	-2.84 (active)
AAAGCGCAUUCACAAAAAUTT against Olfr1453	0.197 (inactive)
GGUAGCUGUGAUAAAGCAUTT against Pcbd1	-1.81 (inactive)
GCCAAUUAAUGAUUGCUUUTT against Zfp322a	0.945 (inactive)
GGAGGAACUGGAUUCUUACTT against Eps8l3	-0.348 (inactive)
CCUAAAUUUGACUGUGCCUTT against Nudt10	2.13 (active)
GGUUGGUGAUGGCACAAACTT against Cct8	-0.469 (inactive)
CCAAAUCCGGGAAAAAGAGTT against Armcx5	-0.459 (inactive)
GGAACUUACACAUUUGUUCTT against Tnfsf13b	-1.11 (inactive)
GGUAUUGGUCCAAUUUUUCTT against Gng7	0.187 (inactive)
GCUACUGACCAUUCUAACUTT against Tmem198b	0.264 (inactive)
GGAAGAGGAACAGUUAGCCTT against Zfp553	-0.24 (inactive)
GGAACACAAAUUGUGCUUATT against Zfp462	0.199 (inactive)
GCACUGGACUUAGGAUGGUTT against Ankrd22	2.2 (active)
GCUAGCAAGUGAGAUGGAGTT against Mbd3l1	1.58 (inactive)
CCGCCUCGUACAUGAUAUUTT against Mrgpra2b	0.653 (inactive)
GGAUGAUGAGAGAAACAAATT against Jak1	3.78 (active)

Sequence	z-score
GGAGGUACCACAAAAGGCATT against Kif2c	0.0217 (inactive)
CGCAGUGGACUCAUCUUGATT against Sestd1	-0.65 (inactive)
CCAAGAGCUGAAACAAGAATT against Ankrd12	-2.01 (active)
GCUCAACAAGGAUACGGUGTT against Tnfrsf11a	0.704 (inactive)
CCAUGUGUAAAGGGAGAAATT against Nxph2	0.893 (inactive)
CCACAGAAUAAGACAAUAUTT against Fbxo34	-3.03 (active)
GGAAGAACUAGAGUCAUAUTT against Eps8l1	-0.0721 (inactive)
GGUGGACAAGGCAAUACAGTT against Mmp20	4.46 (active)
GCACGUCCAUUCUGCUUUCTT against Smco4	2.4 (active)
GCUUUCGCCAAUAAAAAAGTT against Slc13a2	0.265 (inactive)
CCUCAUCAUAUUCUCCUGATT against Olfr869	-0.848 (inactive)
GGCCGCAUACUGAUGAAAGTT against Scgn	-0.395 (inactive)
GCCCUCUUAUCUGAAUAAUTT against Stk17b	2.19 (active)
GGAAGACAAGGUUUUAGCUTT against Ulbp1	1.92 (inactive)
GCAGGGAUCUGGAUUUAAUTT against Arf5	3.37 (active)
CGGCACACUAAGAAACGGATT against Odf3l1	0.152 (inactive)
GCUGUGCAGCCACAAGUGATT against Gpr142	8.63 (active)
CGGCCUGACAUCAACCUUGTT against Fam193b	-0.915 (inactive)
GGUUUUCUUAAAAUAGGAGTT against Tat	-0.205 (inactive)
GCAAGUGCGGAAGAAAGGATT against Afap1l2	0.0285 (inactive)
CGAAGAGAGCUGCAUUAAATT against BC049715	-1.37 (inactive)
GGAUGAAAAGAUUGAACUCTT against Gart	3.22 (active)

Sequence	z-score
GGCAUGAUGUUCAUGGAUATT against Nup62	-2.04 (active)
CGGUAAACAUCAGUAAUGATT against Drd5	0.0608 (inactive)
CGCCAAAAGUUCUUGCCAUTT against Olfr618	-2.02 (active)
GCUAUAUAAAGGCUGAGUATT against Emilin3	-0.128 (inactive)
CGCUCAUUUAGACAUAGAGTT against Ass1	0.686 (inactive)
GGAAGAACUUCAGAAUGCATT against Slirp	-0.627 (inactive)
GCGUAUUUUAUGGAUGAAATT against Nfkbiz	-2.42 (active)
CGGAUACAGGUUCGGGUAATT against Nemp1	1.06 (inactive)
CCUUCACCUGGCUAUUAGATT against Kif12	-0.14 (inactive)
GCGAUAUGAAUAUCAUCUUTT against Fbxo22	-0.0727 (inactive)
GGUGAAGAUAGUAAUACGGTT against Apol7a	-1.02 (inactive)
GGUUAUUACGUAGUUGGUATT against Cd46	0.683 (inactive)
GCCUGAUUGACUUAGAGUCTT against Eps8	0.821 (inactive)
GGUGCUAUUCAUCUGCACGTT against Lonp1	-1.09 (inactive)
GCACUGUGAAUUUGUCAUUTT against Umps	1.22 (inactive)
GGAACUGACUCUUGAAAAUTT against Cd14	0.367 (inactive)
GGUUGUUGGUCUUCUGUGATT against Nme3	-1.27 (inactive)
CGGAUCUUGUCAAUAACCATT against Angptl1	0.295 (inactive)
GGCGUGUCUGUAAAAUCUUTT against Exo5	0.656 (inactive)
GGCAGAACUCAAAUUCUUGTT against AW209491	-0.35 (inactive)
GGGAGCCAUUUUUACAGACTT against Ffar4	0.405 (inactive)
CCAACCAGACUUAUUUAAUTT against Zfp37	1.61 (inactive)

Sequence	z-score
GCAGCCUAUGGAAGAUCACTT against Tle4	2.8 (active)
GGCAAAAUAUUGCACAGCGTT against Tsga10	-0.474 (inactive)
GCCAGCUACCGAGUCUAUUTT against Tkt	2.8 (active)
GGCUUUACUACUCAACCAUTT against Gjb3	-0.388 (inactive)
GCUCGAUAUUUUGAAGUCCTT against Cntd1	0.693 (inactive)
GGUAAAAACCCAGAGAUGATT against Rem2	0.616 (inactive)
GGUUAUUUCUGAAAUGUGCTT against Fbxl4	-1.3 (inactive)
CGACGAAGAUAUUUACAGUTT against Vav1	0.504 (inactive)
GCGAUUCUGUAAAGAGCGCTT against Nme1	1.9 (inactive)
GGCCUUUGGUACAUGUAGUTT against Olfr692	0.557 (inactive)
CCAAUCCUGAAUAAUGAGATT against Spag17	0.0419 (inactive)
GCAUUCAGAAAUUGAGGGUTT against Sin3b	-0.0974 (inactive)
GGACAUUUUUAUGCACAAUTT against Il1rl2	1.76 (inactive)
GCUACUCUUUGUCUCAUGUTT against Hexb	-0.826 (inactive)
GCUAUUCGUUUCUUAUAACTT against Slc19a3	0.83 (inactive)
GGAGUCCUAAAGAGUUCUATT against Slc11a1	0.723 (inactive)
GGACAUCAAGUUCUUGCCATT against Hspa5	-0.478 (inactive)
GGCCUGUUGAUUGCAUAUUTT against Sppl2a	-1.01 (inactive)
CCAGGCAGCUAAACUGUGUTT against Tex11	-0.11 (inactive)
GUUACAGUAUUCUAUGGGATT against Olfr1080	0.508 (inactive)
CCAUAAAUCACUCAGUUUGTT against Adad1	0.222 (inactive)
GGAUACCAUCCUAGGCCUGTT against Ephx3	-0.603 (inactive)

Sequence	z-score
GGCUAUGAAAGUGACAAUCTT against Tsen15	-2.74 (active)
GGAUCUAUUGAUGGUUCAUTT against Tprkb	-1.68 (inactive)
GGUUAUUACCCAGUUCACGTT against Pramel1	-0.668 (inactive)
GCCAGGAAACGACAAUAAATT against Slc5a11	0.731 (inactive)
CGUGUAGCAAUGAGAUAUUTT against Trpc5	0.162 (inactive)
CCUUGUUACUAUACUACACTT against Ppp1r2	2.59 (active)
GGCCUGCUAUAUGCAUUCCTT against Krtap12-1	0.974 (inactive)
GCGAUCCUGACUUGUUCAATT against Kdm6b	2.27 (active)
GUGUUUCCUUGUUAAGAUUTT against Bloc1s4	-0.841 (inactive)
GGUGAUCCUAAGAAAGUCCTT against Ireb2	1.07 (inactive)
GGGCUGAUGAGCAAAGCAUTT against Setd4	-1.01 (inactive)
GGGAUGUAUUUCAACAACUTT against Wwox	0.0276 (inactive)
GGAUACAGAGUAUUUCAAGTT against Rtkn	-1.01 (inactive)
GGCGACCACUUUGUCUACATT against Plekhg3	1.1 (inactive)
GCAUUAACUGUCUUGAUCCTT against Olfr356	1.41 (inactive)
GGUACAGAAACAGUUAGUUTT against Olfr432	0.328 (inactive)
GGAGCUCUUGGAUAUAAAATT against Eif4enif1	0.223 (inactive)
GGAGAAGAACAGAACAUGATT against Igf2	2.36 (active)
GGUACUGGAAGAGGAGGUATT against Ppil3	-0.507 (inactive)
GGGAGCAAAUUAGAGAAAUTT against Gsk3b	0.884 (inactive)
